Eight molecules from PubChem BioAssay (NCI) can be followed below.

This is part of a sample that, as a whole, favours compounds with a hit. Of some 79,000 tested, about 15% had one in any assay. A number with no mark means an inactive call. Active and inactive are the calls of the source. Cut-off read from the data, not from the text of the source: active = growth inhibition above about 70%; inactive = the rest.

A short description of the experiment: NCI Yeast Anticancer Drug Screen. Data for the CLN2oe strain (AID 163).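 Note: 0% = growth of vehicle-only control cultures.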 The settings on record: S. cerevisiae CLN2oe strain, hits give high values. On the procedure: Growth inhibition of yeast strains with defined genetic alterations is measured as a screen for potential anti-cancer activity. Selected strains with alterations in DNA damage repair or cell cycle control were exposed to compounds and growth inhibition was measured relative to vehicle treated controls. The strain used in this assay is CLN2oe

Turning to `Cc1sc2ccc3ccccc3c2[n+]1C`, the growth inhibition was -16% (at 1.2 µM); -64% (at 3.7 µM); -39% (at 11.0 µM); -19% (at 33.0 µM); 92% (active) (at 100.0 µM).
The like results for `COC(=O)CC1CCc2c(ccc3ccccc23)C1(C)C(=O)OC` (stereo not given) were, in that order, -4%, -5%, -11%, -21% and 0%.
The like results for `CC(C)C(C)/C=C\C(C)C1CCC2C3=CC=C4CC(O)CCC4(C)C3CCC21C` (stereo not given) were, in that order, 0%, -2%, -2%, -4% and 11%.
Take `Clc1ccc(NCNC2Nc3ccccc3N2)cc1Cl`: the growth inhibition (at 1.2 µM) is -5%; the growth inhibition (at 3.7 µM) was -13%; the growth inhibition (at 11.0 µM) was -3%; the growth inhibition (at 33.0 µM) is 89% (active); the growth inhibition (at 100.0 µM) is 98% (active).
As to `CCc1c[n+]([O-])c(C)cc1[N+](=O)[O-]`, the growth inhibition is, setting by setting: (at 1.2 µM) -2%; (at 3.7 µM) -4%; (at 11.0 µM) -5%; (at 33.0 µM) -14%; (at 100.0 µM) -2%.
For the molecule `OC1(c2ccccc2)CCCc2ccc(Cl)cc21` (stereo not given), the growth inhibition is 1% (at 1.2 µM); 0% (at 3.7 µM); -17% (at 11.0 µM); 20% (at 33.0 µM); 99% (active) (at 100.0 µM).
The like results for `CCCCNC1CCC2(SCCS2)c2[nH]c3ccccc3c21` (stereo not given) were, in that order, 10%, -4%, 0%, -1% and 6%.
The like results for `Cn1c(-c2ccc(/C=N\N3CCN(/N=C/c4ccc(-c5c[n+]6ccccc6n5C)cc4)CC3)cc2)c[n+]2ccccc12` were, in that order, -22%, -41%, -27%, 52% and 86% (active).
